Several values for one entry are separate records, joined by “and”; a condition that tells them apart may be missing. Equal entries are not always repeated. Results filed as inconclusive are left out. A call without a number means that no potency is given here. Activity calls are given as the source filed them. Calls come from the whole dose curve; as a rule, active = well fitted inhibition curve with a large enough effect in the repeat runs; inconclusive = weak or mixed curves; inactive = no such curve, though single readings can be large or run the other way.
Molecular target: Cytochrome P450 3A4 (Homo sapiens) (UniProt P08684)
Assay: Cytochrome P450 Family 3 Subfamily A Member 4 (CYP3A4) small molecule antagonists: luciferase reporter qHTS assay (AID 1671201); note: nearly all actives have a fitted effect of over 50% in size
Conditions: P450-Glo CYP3A4 enzyme, luciferin luminescence, 1 h; series mostly up to 115 µM
Source text: National Center for Advancing Translational Sciences [NCATS]
U.S. Environmental Protection Agency [EPA]
National Institutes of Environmental Health Sciences [NIEHS]
National Toxicology Program [NTP]
U.S. Food and Drug Administration [FDA]
Cytochrome P450 (CYP) enzymes are membrane-bound hemeproteins that play a key role in metabolism of drugs and xenobiotics. Evaluation of the effect of chemicals on CYP isozymes is useful to minimize the adverse drug reactions and toxicities in drug development process. Tox21 chemicals were tested for their effect on CYP enzyme activities by using P450-Glo (TM) screening systems (Promega Corporation, Madison, WI). These systems provide a luminescent method containing proluciferin substrates and are converted to luciferin products by CYP isozymes. The luciferin products formed are detected with a luciferin detection reagent, and the amount of light produced is proportional to CYP activity. P450-Glo (TM) CYP3A4 screening system (Catalog. No. V9910) was used to detect the compounds that interfere in CYP3A4 activity. The positive control compound used for CYP3A4 assay is ketoconazole (Sigma-Aldrich, St. Louis, MO).
Tox21 Assay Protocol Summary:
Two ul of enzyme-substrate mix was dispensed into medium binding white/solid 1536-well plates (Greiner Bio-One North America Inc., Monroe, NC) using a BioRaptr Flying Reagent Dispenser (FRD, Beckman Coulter, Brea, CA). Compounds dissolved in DMSO and positive control (ketoconazole) were transferred to the assay plates at 23 nl using a Pintool station (Wako, San Diego, CA). The assay plates were incubated at room temperature for 10 min. Then 2 ul of NADPH regeneration solution was added to each well of the assay plates using an FRD and incubated at room temperature for 1 h. The reaction was stopped by adding 4 ul of detection reagent using an FRD and after 20 min incubation at room temperature the luminescence signal was measured using a ViewLux plate reader (Perkin Elmer, Shelton, CT). Data were expressed as relative luminescence units.
Potency is the fitted concentration of half-maximal effect.

Cytochrome P450 3A4 (Homo sapiens), sequence (P08684 whole entry, looked up): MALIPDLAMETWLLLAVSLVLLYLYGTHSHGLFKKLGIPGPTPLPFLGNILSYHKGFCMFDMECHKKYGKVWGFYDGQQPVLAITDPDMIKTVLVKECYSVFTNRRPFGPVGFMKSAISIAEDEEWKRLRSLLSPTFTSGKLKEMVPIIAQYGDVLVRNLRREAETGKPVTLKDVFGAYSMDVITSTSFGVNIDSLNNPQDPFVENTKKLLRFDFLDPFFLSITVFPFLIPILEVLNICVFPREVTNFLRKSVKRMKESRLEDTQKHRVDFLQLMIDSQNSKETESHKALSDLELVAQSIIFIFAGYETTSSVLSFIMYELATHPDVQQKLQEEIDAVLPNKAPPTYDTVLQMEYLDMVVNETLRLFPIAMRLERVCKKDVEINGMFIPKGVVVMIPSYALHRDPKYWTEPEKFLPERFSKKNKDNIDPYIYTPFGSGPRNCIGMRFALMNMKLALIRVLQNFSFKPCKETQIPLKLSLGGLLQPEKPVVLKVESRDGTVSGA

| SMILES | Potency |
| --- | --- |
| Cc1ccc(C(=O)O)o1 | inactive |
| CC(C)(CO)COC(=O)C(C)(C)CO | inactive |
| c1ccc2[nH]cnc2c1 | inactive |
| CC1(C)CC(N=C=O)CC(C)(CN=C=O)C1 (stereo not given) | 4.05 µM (active) and 2 µM (active) |
| O=S(=O)(O)c1cc(S(=O)(=O)O)c2c(N=Nc3ccccc3)c(O)ccc2c1 | inactive |
| O=C(O)c1ccc([N+](=O)[O-])cc1 | inactive |
| CCOC(=O)C1OC1c1ccccc1 (stereo not given) | inactive |
| C=CC(=O)OCCCCCCCC(C)C | inactive |
| C/C=C(C)/C=C/C=C(C)C | 31.3 µM (active) and 35.6 µM (active) |
| Cc1cc(=O)[nH]c(C(C)C)n1 | inactive |
| COC(=O)c1ccc(C(=O)OC)cc1 | inactive |
| CC(C)n1c(/C=C/[C@@H](O)C[C@@H](O)CC(=O)O)c(-c2ccc(F)cc2)c2ccccc21 | inactive |
| NC(=O)/N=N/C(N)=O | inactive |
| OCC#CCO | inactive |
| Cn1c([N+](=O)[O-])cnc1COC(N)=O | inactive |
| O=Nc1ccc(O)cc1 | inactive |
| O=[N+]([O-])C(CO)(CO)CO | inactive |
| CCCCCCC(C)(C)S | inactive |
| CCCCC(CC)C(=O)OCCOCCOCCOC(=O)C(CC)CCCC (stereo not given) | 7.18 µM (active) and 8.94 µM (active) |
| OCCOCCOCCOCCO | inactive |

| SMILES | Potency |
| --- | --- |
| C[C@@H](O)[C@H]1C(=O)N2C(C(=O)O)=C(S[C@@H]3CN[C@H](C(=O)N(C)C)C3)[C@H](C)[C@H]12 | inactive |
| CC1=CC[C@H]2C[C@@H]1C2(C)C | inactive |
| CC(C)(N=C=O)c1cccc(C(C)(C)N=C=O)c1 | 2.81 µM (active) and 7.96 µM (active) |
| CCOC(=O)/C=C\C(=O)OCC | inactive |
| O=S(=O)(Oc1ccc(Cl)cc1Cl)c1ccccc1 | inactive |
| Cc1ccc(C)c(C)c1 | inactive |
| CC1=C(CC(=O)O)c2cc(F)ccc2/C1=C\c1ccc(S(C)=O)cc1 (stereo not given) | inactive |
| Oc1ccc(OCc2ccccc2)cc1 | inactive |
| C=C(C)C(=O)OCC(CC)(COC(=O)C(=C)C)COC(=O)C(=C)C | inactive |
| Clc1ccc(Cl)c(Cl)c1Cl | inactive |
| Cc1cc(O)cc(C)c1Cl | inactive |
| S=c1nc[nH]c2nc[nH]c12 | inactive |
| CC1=C(/C=C/C(C)=C/C=C/C(C)=C/CO)C(C)(C)CCC1 | 18.1 µM (active) and 11.9 µM (active) |
| COC(=O)c1ccccc1O | inactive |
| Clc1cc(Cl)c(Cl)cc1Cl | inactive |
| NCc1cccc(CN)c1 | 36.6 µM (active) and 2.83 µM (active) |
| CCCCOCCO | inactive |
| CC1CC(OC(=O)c2ccccc2O)CC(C)(C)C1 (stereo not given) | inactive |
| CCCCC(CC)COC(C)=O (stereo not given) | inactive |
| CC1COc2ccccc2N1C(=O)C(Cl)Cl (stereo not given) | inactive |

From PubChem BioAssay (Tox21)
